# The campaign covered roughly 5,500 compounds. About 2,000 (36%) were called active. Roughly 18% stayed inconclusive and do not appear here. The list shows a part of the results. A number with no mark means an inactive call. Cut-off read from the data, not from the text of the source: active = normalized growth mostly below about 0.91 (no sharp cut-off); inconclusive = no clear call, values can overlap the other calls; inactive = mostly above about 0.92.
# Assay: chemical genetic growth profiling, strain panel (AID 1159580);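 note: tested at 20 µM; growth read once vehicle control cultures reached saturation at 30 °C; 1 = growth at the plate median or of vehicle wells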
# Details: S. cerevisiae deletion strains, growth OD
# [1] = locus YAR019C, strain CDC15, stronger effect = lower value
# [2] = locus YBL105C, strain PKC1, stronger effect = lower value
# [3] = locus YBR135W, strain CKS1, stronger effect = lower value
# [4] = locus YBR136W, strain MEC1, stronger effect = lower value
# [5] = locus YBR160W, strain CDC28, stronger effect = lower value
# [6] = locus YDL017W, strain CDC7, stronger effect = lower value
# [7] = locus YDL028C, strain MPS1, stronger effect = lower value
# [8] = locus YDL101C, strain DUN1, stronger effect = lower value
# [9] = locus YDL108W, strain KIN28, stronger effect = lower value
# [10] = locus YDL132W, strain cdc53, stronger effect = lower value
# [11] = locus YDL214C, strain PRR2, stronger effect = lower value
# [12] = locus YDR052C, strain DBF4, stronger effect = lower value
# [13] = locus YDR054C, strain cdc34, stronger effect = lower value
# [14] = locus YDR226W, strain ADK1, stronger effect = lower value
# [15] = locus YDR477W, strain SNF1, stronger effect = lower value
# [16] = locus YER123W, strain YCK3, stronger effect = lower value
# [17] = locus YER133W, strain GLC7, stronger effect = lower value
# [18] = locus YFL009W, strain cdc4, stronger effect = lower value
# [19] = locus YFL029C, strain CAK1, stronger effect = lower value
# [20] = locus YFR003C, strain YPI1, stronger effect = lower value
# [21] = locus YFR019W, strain FAB1, stronger effect = lower value
# [22] = locus YFR028C, strain CDC14, stronger effect = lower value
# [23] = locus YGR040W, strain KSS1, stronger effect = lower value
# [24] = locus YGR052W, strain FMP48, stronger effect = lower value
# [25] = locus YGR092W, strain DBF2, stronger effect = lower value
# [26] = locus YHR030C, strain SLT2, stronger effect = lower value
# [27] = locus YHR079C, strain IRE1, stronger effect = lower value
# [28] = locus YHR082C, strain KSP1, stronger effect = lower value
# [29] = locus YHR205W, strain SCH9, stronger effect = lower value
# [30] = locus YIL147C, strain SLN1, stronger effect = lower value
# [31] = locus YJL095W, strain BCK1, stronger effect = lower value
# [32] = locus YJL128C, strain PBS2, stronger effect = lower value
# [33] = locus YJL157C, strain FAR1, stronger effect = lower value
# [34] = locus YJR016C, strain ILV3, stronger effect = lower value
# [35] = locus YJR066W, strain TOR1 (second series), stronger effect = lower value
# [36] = locus YJR066W, strain TOR1, stronger effect = lower value
# [37] = locus YKL048C, strain ELM1, stronger effect = lower value
# [38] = locus YKL067W, strain YNK1, stronger effect = lower value
# [39] = locus YKL101W, strain HSL1, stronger effect = lower value
# [40] = locus YKL193C, strain SDS22, stronger effect = lower value
# [41] = locus YKL203C, strain TOR2, stronger effect = lower value
# [42] = locus YLR113W, strain HOG1, stronger effect = lower value
# [43] = locus YLR133W, strain CKI1, stronger effect = lower value
# [44] = locus YLR403W, strain SFP1, stronger effect = lower value
# [45] = locus YML070W, strain DAK1, stronger effect = lower value
# [46] = locus YMR001C, strain CDC5, stronger effect = lower value
# [47] = locus YMR205C, strain PFK2 (second series), stronger effect = lower value
# [48] = locus YMR277W, strain FCP1, stronger effect = lower value
# [49] = locus YNL006W, strain LST8, stronger effect = lower value
# [50] = locus YNL020C, strain ARK1, stronger effect = lower value
# [51] = locus YNL161W, strain CBK1, stronger effect = lower value
# [52] = locus YNL183C, strain NPR1, stronger effect = lower value
# [53] = locus YNL207W, strain RIO2, stronger effect = lower value
# [54] = locus YNL222W, strain SSU72, stronger effect = lower value
# [55] = locus YNL307C, strain MCK1 (second series), stronger effect = lower value
# [56] = locus YOL078W, strain AVO1, stronger effect = lower value
# [57] = locus YOL136C, strain PFK27, stronger effect = lower value
# [58] = locus YOR061W, strain CKA2, stronger effect = lower value
# [59] = locus YOR119C, strain RIO1, stronger effect = lower value
# [60] = locus YOR231W, strain MKK1, stronger effect = lower value
# [61] = locus YOR329C, strain SCD5, stronger effect = lower value
# [62] = locus YPL031C, strain PHO85, stronger effect = lower value
# [63] = locus YPL153C, strain RAD53, stronger effect = lower value
# [64] = locus YPL204W, strain HRR25, stronger effect = lower value
# [65] = locus YPL209C, strain IPL1, stronger effect = lower value
# [66] = locus YPL256C, strain CLN2, stronger effect = lower value
# [67] = locus YPR025C, strain CCL1, stronger effect = lower value
# [68] = locus YPR106W, strain ISR1, stronger effect = lower value
# [69] = locus YPR111W, strain DBF20, stronger effect = lower value
# [70] = strain NNK1, stronger effect = lower value
# [71] = strain TSCII, stronger effect = lower value
structure (smiles),measurement,setting,value
CCCCCC[C@@H]([C@@H](C)O)n1cnc2c(N)ncnc21,normalized growth,"locus YAL040C, strain CLN3, stronger effect = lower value",1.02
same,normalized growth,"locus YCL061C, strain MRC1 (second series), stronger effect = lower value",1
same,normalized growth,"locus YDR150W, strain NUM1, stronger effect = lower value",1.01
same,normalized growth,"locus YDR363W, strain ESC2, stronger effect = lower value",1
same,normalized growth,"locus YER002W, strain NOP16, stronger effect = lower value",1.01
same,normalized growth,"locus YGR229C, strain SMI1, stronger effect = lower value",0.945
same,normalized growth,"locus YJR075W, strain HOC1, stronger effect = lower value",0.99
same,normalized growth,"locus YMR263W, strain SAP30, stronger effect = lower value",1
same,normalized growth,"locus YNL128W, strain TEP1, stronger effect = lower value",0.992
same,normalized growth,"locus YNL175C, strain NOP13, stronger effect = lower value",1.02
same,normalized growth,"locus YNL197C, strain WHI3, stronger effect = lower value",1.01
same,normalized growth,"locus YNL224C, strain SQS1, stronger effect = lower value",0.992
same,normalized growth,"locus YOR083W, strain WHI5 (second series), stronger effect = lower value",1.06
same,normalized growth,"locus YPL241C, strain CIN2, stronger effect = lower value",1
O=C(CSCc1nc(-c2ccc(Cl)cc2)cs1)N/N=C\c1cccs1,normalized growth,[1],0.984
same,normalized growth,[2],0.97
same,normalized growth,[3],0.969
same,normalized growth,[4],0.972
same,normalized growth,[5],0.969
same,normalized growth,[6],0.97
same,normalized growth,[7],0.973
same,normalized growth,[8],0.978
same,normalized growth,[9],0.975
same,normalized growth,[10],0.966
same,normalized growth,[11],0.91
same,normalized growth,[12],0.98
same,normalized growth,[13],0.97
same,normalized growth,[14],0.972
same,normalized growth,[15],0.953
same,normalized growth,[16],0.908
same,normalized growth,[17],0.946
same,normalized growth,[18],0.971
same,normalized growth,[19],0.973
same,normalized growth,[20],0.962
same,normalized growth,[21],0.929
same,normalized growth,[22],0.963
same,normalized growth,[23],0.935
same,normalized growth,[24],0.948
same,normalized growth,[25],0.98
same,normalized growth,[26],1.01
same,normalized growth,[27],1.03
same,normalized growth,[28],0.998
same,normalized growth,[29],0.935
same,normalized growth,[30],0.975
same,normalized growth,[31],0.936
same,normalized growth,[32],0.924
same,normalized growth,[33],0.95
same,normalized growth,[34],0.974
same,normalized growth,[35],0.951
same,normalized growth,[36],1.02
same,normalized growth,[37],0.944
same,normalized growth,[38],0.932
same,normalized growth,[39],0.921
same,normalized growth,[40],0.972
same,normalized growth,[41],1
same,normalized growth,[42],0.831 (active)
same,normalized growth,[43],0.917
same,normalized growth,[44],0.933
same,normalized growth,[45],0.93
same,normalized growth,[46],0.976
same,normalized growth,[47],0.942
same,normalized growth,[48],0.98
same,normalized growth,[49],0.973
same,normalized growth,[50],0.925
same,normalized growth,[51],0.969
same,normalized growth,[52],0.971
same,normalized growth,[53],0.967
same,normalized growth,[54],0.974
same,normalized growth,[55],0.956
same,normalized growth,[56],0.966
same,normalized growth,[57],0.866
same,normalized growth,[58],0.943
same,normalized growth,[59],0.994
same,normalized growth,[60],0.927
same,normalized growth,[61],0.975
same,normalized growth,[62],0.96
same,normalized growth,[63],0.969
same,normalized growth,[64],0.906
same,normalized growth,[65],0.969
same,normalized growth,[66],0.965
same,normalized growth,[67],0.979
same,normalized growth,[68],0.97
same,normalized growth,[69],0.952
same,normalized growth,[70],0.966
same,normalized growth,[71],0.968
CC(C)CSc1nnc(CSCc2nc(-c3ccc(Cl)cc3)cs2)n1C,normalized growth,[1],0.979
same,normalized growth,[2],0.964
same,normalized growth,[3],0.968
same,normalized growth,[4],0.964
same,normalized growth,[5],0.97
same,normalized growth,[6],0.974
same,normalized growth,[7],0.966
same,normalized growth,[8],0.958
same,normalized growth,[9],0.96
same,normalized growth,[10],0.961
same,normalized growth,[11],0.94
same,normalized growth,[12],0.974
same,normalized growth,[13],0.968
same,normalized growth,[14],0.974
same,normalized growth,[15],0.965
same,normalized growth,[16],0.913
same,normalized growth,[17],0.954
same,normalized growth,[18],0.976
same,normalized growth,[19],0.973
same,normalized growth,[20],0.965
same,normalized growth,[21],0.946
same,normalized growth,[22],0.97
same,normalized growth,[23],0.931
same,normalized growth,[24],0.979
same,normalized growth,[25],0.981
same,normalized growth,[26],1.03
same,normalized growth,[27],1.06
same,normalized growth,[28],1.03
same,normalized growth,[29],0.988
same,normalized growth,[30],0.962
same,normalized growth,[31],0.956
same,normalized growth,[32],0.929
same,normalized growth,[33],0.956
same,normalized growth,[34],0.971
same,normalized growth,[35],0.961
same,normalized growth,[36],1.05
same,normalized growth,[37],0.954
same,normalized growth,[38],0.95
same,normalized growth,[39],0.925
same,normalized growth,[40],0.971
same,normalized growth,[41],1.02
same,normalized growth,[42],0.865
same,normalized growth,[43],0.927
same,normalized growth,[44],0.948
same,normalized growth,[45],0.929
same,normalized growth,[46],0.973
same,normalized growth,[47],0.961
same,normalized growth,[48],0.966
same,normalized growth,[49],0.979
same,normalized growth,[50],0.941
same,normalized growth,[51],0.973
same,normalized growth,[52],1.01
same,normalized growth,[53],0.967
same,normalized growth,[54],0.972
same,normalized growth,[55],0.974
same,normalized growth,[56],0.964
same,normalized growth,[57],0.882
same,normalized growth,[58],0.939
same,normalized growth,[59],1.01
same,normalized growth,[60],0.944
same,normalized growth,[61],0.974
same,normalized growth,[62],0.95
same,normalized growth,[63],0.96
same,normalized growth,[64],0.917
same,normalized growth,[65],0.974
same,normalized growth,[66],0.999
same,normalized growth,[67],0.969
same,normalized growth,[68],0.962
same,normalized growth,[69],0.95
same,normalized growth,[70],0.966
same,normalized growth,[71],0.969
